# Test results published in PubChem BioAssay (NCI).
# Compounds without any hit were thinned out: in the full panel of roughly 79,000, 15% have a hit. A number with no mark means an inactive call. Active and inactive are the calls of the source. Rule as the data show it: active = growth inhibition above about 70%; inactive = the rest.
# Assays:
# [1] = NCI Yeast Anticancer Drug Screen. Data for the rad50 strain (AID 155);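 also: 0% = growth of vehicle-only cultures of the same strain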; conditions: S. cerevisiae rad50 strain growth inhibition; at 50.0 µM; stronger effect = higher value
# Summary of the method: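 A DNA repair-deficient yeast mutant serves as the test organism; compound-induced growth inhibition is calculated against vehicle-treated cells.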
# [2] = NCI Yeast Anticancer Drug Screen. Data for the mec2-1 strain (AID 157); conditions: S. cerevisiae mec2-1 strain, at 50.0 µM, stronger effect = higher value
# Summary of the method: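 Test agents were screened against the mec2-1 yeast strain, with defined DNA repair or cell cycle alteration. Growth was scored as inhibition against vehicle-only controls.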
# [3] = NCI Yeast Anticancer Drug Screen. Data for the sgs1 mgt1 strain (AID 161);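 also: 0% = growth of cultures given vehicle only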; conditions: S. cerevisiae sgs1 mgt1 strain, at 50.0 µM, stronger effect = higher value
# Summary of the method: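 Inhibition of yeast growth, normalised to vehicle-treated controls, is reported for a strain bearing genetic alterations in DNA damage repair.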
# [4] = NCI Yeast Anticancer Drug Screen. Data for the cln2 rad14 strain (AID 165);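 also: 0% = growth equal to vehicle treated cultures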; conditions: S. cerevisiae cln2 rad14 strain, at 50.0 µM, stronger effect = higher value
# Summary of the method: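 Growth of compound-exposed yeast (cln2 rad14 genotype) measured and expressed as inhibition relative to vehicle.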
# [5] = NCI Yeast Anticancer Drug Screen. Data for the bub3 strain (AID 167); conditions: S. cerevisiae bub3 mutant strain, at 50.0 µM, stronger effect = higher value
# Summary of the method: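 Inhibition values come from growth of compound-treated mutant yeast normalised to vehicle-treated controls.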
# [6] = NCI Yeast Anticancer Drug Screen. Data for the mlh1 rad18 strain (AID 175); conditions: S. cerevisiae mlh1 rad18 strain growth inhibition; at 50.0 µM; stronger effect = higher value
# Summary of the method: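 In this whole-cell yeast screen, a strain with altered DNA damage repair is challenged with compound, and its growth is measured against matched vehicle-treated controls.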
SMILES,growth inhibition [1],growth inhibition [2],growth inhibition [3],growth inhibition [4],growth inhibition [5],growth inhibition [6]
CC(=O)OCC1OC(OC(C)=O)C(NC(=O)C(C)NC(=O)OCc2ccccc2)C(OC(C)=O)C1OC(C)=O (stereo unspecified),37.1%,6.9%,16.2%,11.6%,-1.05%,14.6%
O=C(O)C(=O)Cc1cccc(Cl)c1[N+](=O)[O-],2.15%,5.25%,13.4%,-10.6%,-4.75%,15%
O=C1NC(=O)C(Cc2ccco2)N1 (stereo unspecified),10.8%,6.7%,-7.85%,-20.6%,-35.5%,-5.2%
O=C1c2ccccc2C2(c3ccccc3)C=NNC12c1ccccc1 (stereo unspecified),21.5%,6.9%,18.2%,4.4%,55.5%,25.1%
CC(=O)OC1COC([n+]2cccc(C(N)=O)c2)C(OC(C)=O)C1OC(C)=O (stereo unspecified),-36.5%,-22.7%,-25.9%,-32.6%,-9.95%,-20%
CC/C=N/NC(=O)OCC,-9.8%,-4.85%,-13.9%,1.1%,-3.3%,-6.85%
O=C(O)C(CO)N=Cc1nc(-c2ccccc2)oc1O (stereo unspecified),0.2%,6.05%,12.4%,9.25%,-6.25%,-11.8%
CCO/N=C(\C(=O)NO)c1ccccc1,-6.35%,1.6%,1.5%,-24.4%,-1.9%,13.2%
CC(C)(CO[C@H]1C[C@H]2CC[C@@]1(C)C2(C)C)[N+](=O)[O-],25.4%,-7%,50%,-17.4%,12.9%,18.4%
CC1=C(C(=O)NCc2ccccc2)C(c2ccco2)C(C(=O)NCc2ccccc2)=C(C)N1,-34.5%,-20.4%,-37.5%,-13.3%,-9.9%,-21.8%
O=c1/c(=C/c2ccc(Cl)cc2)sc2nc(-c3ccccc3)nn12,0.85%,7.75%,8.8%,-6.75%,-12.8%,23.6%
CC(C)=CCN1c2ccccc2NC(=O)CC1C (stereo unspecified),-24.1%,-66.7%,-6.55%,4.5%,-10.9%,-14.9%
COC(=O)c1ccccc1NC(=NC1CCCCCC1)NS(=O)(=O)c1ccc(C)cc1,30.4%,11.2%,-13.8%,-8.15%,0.3%,-31.3%
N#C/C(=N\NC(=O)c1cccc(C(=O)N/N=C(\C#N)c2ccccc2Cl)n1)c1ccccc1Cl,-0.95%,-10.9%,-5.1%,-14.6%,-1.85%,4.2%
O=C(O)c1c[nH]c2cc(OCc3ccccc3)ccc2c1=O,-4.1%,-44.4%,-45.5%,-7.15%,-21.1%,7.75%
CN(C)C1C(=O)c2ccccc2C1=O,-34.6%,-27.6%,-29.5%,-5.1%,0.05%,-14.8%
CCOC(=O)[C@@]12[C@H](N3C(=O)c4ccccc4C3=O)C(=O)N1CCS2(=O)=O,-1.9%,-5.7%,-29.4%,-22.9%,-1.5%,6.95%
Cn1c(=O)c2nsnc2n(C)c1=O,-21.1%,-11%,-14.2%,-25.3%,-3.7%,14.1%
O=C(C/C(=C/c1ccccc1)[N+](=O)[O-])c1ccccc1,99.2% (active),99.2% (active),99.3% (active),98.8% (active),99% (active),98.8% (active)
COc1cc(C2SC(N)=Nc3c2c(C)nn3C(=O)c2ccc(Cl)cc2)ccc1O (stereo unspecified),-36.7%,15.8%,-9.55%,-30.4%,16.8%,-10.2%
COC(=O)C1c2ccccc2CC(=O)N1N (stereo unspecified),-2.7%,-8.5%,-20.6%,8.25%,7.05%,9.15%

SMILES,growth inhibition [1],growth inhibition [2],growth inhibition [3],growth inhibition [4],growth inhibition [5],growth inhibition [6]
CC(C)(C)C1=Cc2cc3cc(C(C)(C)C)[nH]c(=O)c3cc2S(=O)(=O)N1,-23.2%,-22.6%,-14.4%,3%,5.4%,-20.9%
O=C(O)c1cnc2cccc([N+](=O)[O-])c2c1,2.5%,10.7%,0.2%,-50.5%,-22.2%,11.4%
CCOC(=O)C(C)(OCC)OCC,-13.4%,-13.2%,-17.2%,-8.55%,-0.3%,11.9%
CCN1C(=O)c2ccccc2C1=O,11.8%,-9.85%,-5.25%,-16.9%,5.95%,24.1%
CC(C)C(N)C(=O)NO (stereo unspecified),-17.1%,17.9%,-13.4%,5.05%,-1.7%,-7.3%
COc1cc(-c2cccs2)sc1-c1cccs1,10.4%,-7.15%,31.4%,8.95%,19.6%,13.2%
Cc1c(C(=O)Nc2ccc(Cl)cc2)nc(N)nc1-c1cccc(Cl)c1,-18.9%,-8.85%,2.3%,1.1%,-3.6%,-8.7%
O=[N+]([O-])c1cccc(C=NC23CC4CC(CC(C4)C2)C3)c1,-2.15%,7.45%,-29.6%,28.7%,30.1%,-4.15%
OCCCCCCCCCCCBr,28.4%,4.05%,-3.1%,-27.1%,9.4%,17.1%
Cc1c(O)c2c(c(O)c1Cc1ccc(C#N)cc1)C(=O)c1ccccc1C2=O,-4.5%,31.4%,17.9%,-4.25%,-1.95%,-0.9%
COc1ccc2c(c1)C1=C(CC2)C(=O)OC1=O,-0.9%,11.7%,28.5%,2.8%,5.05%,-4.85%
NC(N)=NNC(=O)C(=O)O,-4.5%,-7.9%,3.85%,-19.5%,-7.6%,7.9%
COC(=O)C(Cc1ccccc1)NC(=O)Cn1ccnc1[N+](=O)[O-] (stereo unspecified),9.65%,-19.6%,15.2%,7.7%,-16%,-3.3%
Cn1c(=O)c2c(nc(C(=N)SCC(=O)O)n2C)n(C)c1=O,3.1%,16.4%,15.8%,55%,-44.8%,3.8%
CC[C@@H](C)[C@H]([C@H](CC(=O)N1CCC[C@@H]1[C@@H](OC)[C@H](C)C(=O)N[C@H](Cc1ccccc1)c1nccs1)OC)N(C)C(=O)[C@H](NC(=O)[C@@H](C(C)C)N(C)C)C(C)C,6.95%,-22.6%,-2.2%,8.3%,20.3%,16.8%
NC(=S)N/N=C\c1nccc2ccsc12,10.4%,-5.7%,-9.35%,-29.9%,-0.05%,2.7%
N#CC(C(=O)O)C1(c2ccccc2)CCCCC1 (stereo unspecified),-13%,4.95%,-5.3%,-16%,1.1%,-3.45%
CN1CCCCCCCC(=O)C(OC(=O)c2ccc([N+](=O)[O-])cc2)CCCCCCC1 (stereo unspecified),33.5%,4.25%,27%,9.85%,1.55%,14.1%
CC(C)CCC1(C2CCOCC2)NC(=O)NC1=O (stereo unspecified),-9.85%,-6.6%,-4.85%,-26.6%,-7.55%,0.95%
Nc1nc2ncc(CCCNc3ccc(C(=O)NC(CCC(=O)O)C(=O)O)cc3)nc2c(=O)[nH]1 (stereo unspecified),33%,15.4%,8.3%,10.2%,3.7%,22.1%
